# Data reported in the supplement of paper PMC8728848.
# Many of the other results were omitted from the sample, so the strongest signals are more common in it than they were.
# Experiments:
# Assay in all cases: glycan array binding signal (z-score within array); higher = stronger binding
# Details in all cases: glycan notation: IUPAC condensed, linker removed
# [1] = biological target: Fuc(a1-2)Gal
# Outline: (§1)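 Glycan array data came from 3228 arrays in the Consortium for Functional Glycomics database, and only arrays with an available protein sequence were kept. Glycan names were put into IUPAC-condensed notation, and columns mapping to the same glycan were averaged. The binding signal is a within-array Z-score, averaged across arrays of one protein sequence run at different concentrations or buffers and across linkers. A negative Z-score can be read as non-binding.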
# [2] = biological target: Fuc(a1-2)Gal(b1-3)GlcNAc(b1-3)[Fuc(a1-2)Gal(b1-3)GlcNAc(b1-6)]GalNAc
# Outline: as §1
# [3] = biological target: Fuc(a1-2)Gal(b1-4)GlcNAc(b1-3)Gal(b1-4)GlcNAc(b1-2)Man(a1-3)[Fuc(a1-2)Gal(b1-4)GlcNAc(b1-3)Gal(b1-4)GlcNAc(b1-2)Man(a1-6)]Man(b1-4)GlcNAc(b1-4)GlcNAc
# Outline: as §1
# [4] = biological target: Fuc(a1-2)[Gal(a1-3)]Gal(b1-4)[Fuc(a1-3)]Glc
# Outline: as §1
# [5] = biological target: Fuc(a1-3)[Gal(b1-4)]GlcNAc(b1-2)Man(a1-3)[Fuc(a1-3)[Gal(b1-4)]GlcNAc(b1-2)Man(a1-6)]Man(b1-4)GlcNAc(b1-4)[Fuc(a1-6)]GlcNAc
# Outline: as §1
# [6] = biological target: Fuc(a1-3)[Gal(b1-4)]GlcNAc(b1-6)[Gal(b1-3)GlcNAc(b1-3)]Gal(b1-4)Glc
# Outline: as §1
# [7] = biological target: Fuc(a1-3)[GalNAc(b1-4)]GlcNAc
# Outline: as §1
# [8] = biological target: Fuc(a1-4)GlcNAc
# Outline: as §1
# [9] = biological target: Gal(a1-3)Gal(b1-3)GlcNAc(b1-2)Man
# Outline: as §1
# [10] = biological target: Gal(a1-3)Gal(b1-3)GlcNAc(b1-6)GalNAc
# Outline: as §1
# [11] = biological target: Gal(a1-3)Gal(b1-4)GlcNAc(b1-6)GalNAc
# Outline: as §1
# [12] = biological target: Gal(a1-4)Gal(b1-3)GlcNAc(b1-2)Man(a1-3)[Gal(a1-4)Gal(b1-3)GlcNAc(b1-2)Man(a1-6)]Man(b1-4)GlcNAc(b1-4)GlcNAc
# Outline: as §1
# [13] = biological target: Gal(b1-3)GlcNAc(b1-2)[Gal(b1-3)GlcNAc(b1-6)]Man(a1-6)[Gal(b1-3)GlcNAc(b1-2)Man(a1-3)]Man(b1-4)GlcNAc(b1-4)GlcNAc
# Outline: as §1
# [14] = biological target: Gal(b1-4)GlcNAc(b1-2)Man
# Outline: as §1
# [15] = biological target: Gal(b1-4)GlcNAc(b1-2)Man(a1-6)Man(b1-4)GlcNAc(b1-4)GlcNAc
# Outline: as §1
# [16] = biological target: Gal(b1-4)GlcNAc(b1-2)Man(a1-6)[Man(a1-3)]Man(b1-4)GlcNAc(b1-4)GlcNAc
# Outline: as §1
# [17] = biological target: Gal(b1-4)GlcNAc(b1-2)[Gal(b1-4)GlcNAc(b1-6)]Man(a1-6)[GlcNAc(b1-4)][Gal(b1-4)GlcNAc(b1-2)[Gal(b1-4)GlcNAc(b1-4)]Man(a1-3)]Man(b1-4)GlcNAc(b1-4)[Fuc(a1-6)]GlcNAc
# Outline: as §1
# [18] = biological target: Gal(b1-4)GlcNAc(b1-3)Gal(b1-3)GlcNAc
# Outline: as §1
# [19] = biological target: Gal(b1-4)GlcNAc(b1-3)Gal(b1-4)GlcNAc(b1-2)[Gal(b1-4)GlcNAc(b1-3)Gal(b1-4)GlcNAc(b1-6)]Man(a1-6)[Gal(b1-4)GlcNAc(b1-3)Gal(b1-4)GlcNAc(b1-2)Man(a1-3)]Man(b1-4)GlcNAc(b1-4)GlcNAc
# Outline: as §1
# [20] = biological target: Gal(b1-4)GlcNAc(b1-3)Gal(b1-4)GlcNAc(b1-3)Gal(b1-4)GlcNAc(b1-2)Man(a1-3)[Gal(b1-4)GlcNAc(b1-3)Gal(b1-4)GlcNAc(b1-3)Gal(b1-4)GlcNAc(b1-2)Man(a1-6)]Man(b1-4)GlcNAc(b1-4)[Fuc(a1-6)]GlcNAc
# Outline: as §1
# [21] = biological target: Gal(b1-4)GlcNAc(b1-3)Gal(b1-4)GlcNAc(b1-3)Gal(b1-4)GlcNAc(b1-2)[Gal(b1-4)GlcNAc(b1-3)Gal(b1-4)GlcNAc(b1-3)Gal(b1-4)GlcNAc(b1-6)]Man(a1-6)[Gal(b1-4)GlcNAc(b1-3)Gal(b1-4)GlcNAc(b1-3)Gal(b1-4)GlcNAc(b1-2)Man(a1-3)]Man(b1-4)GlcNAc(b1-4)[Fuc(a1-6)]GlcNAc
# Outline: as §1
# [22] = biological target: Gal(b1-4)GlcNAc(b1-3)Gal(b1-4)GlcNAc(b1-3)Gal(b1-4)GlcNAc(b1-3)Gal(b1-4)GlcNAc(b1-3)Gal(b1-4)GlcNAc(b1-2)Man(a1-3)[Gal(b1-4)GlcNAc(b1-3)Gal(b1-4)GlcNAc(b1-3)Gal(b1-4)GlcNAc(b1-3)Gal(b1-4)GlcNAc(b1-3)Gal(b1-4)GlcNAc(b1-2)Man(a1-6)]Man(b1-4)GlcNAc(b1-4)GlcNAc
# Outline: as §1
# [23] = biological target: Gal(b1-4)GlcNAc(b1-3)Gal(b1-4)GlcNAc(b1-6)[Gal(b1-3)]GalNAc
# Outline: as §1
# [24] = biological target: Gal(b1-4)GlcNAc(b1-3)Gal(b1-4)[Fuc(a1-3)]GlcNAc(b1-3)Gal(b1-4)[Fuc(a1-3)]GlcNAc
# Outline: as §1
binder,measurement,setting,value
SP15308F-bth-333-19-333 (Bacteroides thetaiotaomicron) (protein) SCNNEWESEQYVQMVSFKAPVNAQGVTPIYIRYKPEGKVTYQLPLIVSGSTMNSKDLNVHVGLDLDTLDVLNVEHFGSRKELFFKPLENKYYEFPETVQIPAGECTSLLPIDFALKDLDQVDKWVLPLAIQSNDPSHNYQANPRKFYRRAMLRISPFNDYSGQYSATAYKVYFKGNEKEAIVPEYHTSYVIDDKTIFFYAGLIDIDRLDRKYYKIKFEFTEEKIDLQTRKLKISSDNEDINLVVKGQPSYTVEEEMDATRPYLKHIYVTINNLEYEFTDYTSVPGYPLEYVVKGSLTMERKINTQIPDEDQAIEW,glycan array binding signal (z-score),[1],-0.518
same,glycan array binding signal (z-score),[2],0.606
same,glycan array binding signal (z-score),[3],3.55
same,glycan array binding signal (z-score),[4],-0.455
same,glycan array binding signal (z-score),[5],-0.717
same,glycan array binding signal (z-score),[6],0.652
same,glycan array binding signal (z-score),[7],6.34
same,glycan array binding signal (z-score),[8],7.35
same,glycan array binding signal (z-score),[9],0.13
same,glycan array binding signal (z-score),[10],-1.04
same,glycan array binding signal (z-score),[11],-0.976
same,glycan array binding signal (z-score),[12],-1.15
same,glycan array binding signal (z-score),[13],0.375
same,glycan array binding signal (z-score),[14],2.88
same,glycan array binding signal (z-score),[15],-1.02
same,glycan array binding signal (z-score),[16],-0.531
same,glycan array binding signal (z-score),[17],0.062
same,glycan array binding signal (z-score),[18],-0.026
same,glycan array binding signal (z-score),[19],-0.769
same,glycan array binding signal (z-score),[20],1.45
same,glycan array binding signal (z-score),[21],0.279
same,glycan array binding signal (z-score),[22],3.23
same,glycan array binding signal (z-score),[23],-0.045
same,glycan array binding signal (z-score),[24],0.753
